These entries were drawn from the full list.
aSyn 5UTR act: Activators via SNCA 5'UTR binding, MLPCN; alpha-synuclein 5'UTR reporter, activators screen; activity score, % (tested at 7.5 µM), hits read low; 300,000 tested, 7.1% active; in the data active means activity score below about -60%
* = called active by the depositor.

What do the screens show for `C/C(=N/NC(=O)c1ccc(C)s1)c1cccc(NC(=O)COc2ccc(Cl)cc2C)c1`?
aSyn 5UTR act: -73*

What do the screens show for `Oc1ccc(N=Nc2ccc3ccccc3c2)cc1`?
aSyn 5UTR act: -73*

Results for Cc1ccc(O)c(-c2cc(-c3ccc(F)cc3)no2)c1 ?
aSyn 5UTR act: -109*

How did CC(=O)c1c(C)[nH]c(C(=O)Nc2ccc(Cl)cc2F)c1C do in these assays?
aSyn 5UTR act: -186*

What do the screens show for `O=C(Nc1nc(-c2cccc(Br)c2)cs1)Oc1ccccc1`?
aSyn 5UTR act: -101*

What do the screens show for `Cc1ccc(C(=O)Nc2cnc3ccccn3c2=O)cc1`?
aSyn 5UTR act: -120*

Results for O=C(CN1C(=O)c2ccccc2S1(=O)=O)c1ccc(F)cc1 ?
aSyn 5UTR act: 92

Results for CN(Cc1ccsc1)C(=O)Cn1cc(Br)ccc1=O ?
aSyn 5UTR act: -97*

How did COc1ccc(OCCSc2ncnc3nc[nH]c23)cc1 do in these assays?
aSyn 5UTR act: -81*

Results for O=C1S/C(=C\C=C\c2ccco2)C(=O)N1c1ccc(O)cc1 ?
aSyn 5UTR act: -245*

Results for COc1cccc(-c2nnc(NC(=O)c3cccs3)s2)c1 ?
aSyn 5UTR act: -119*

How did CN1C2CCC1/C(=C\c1ccccc1F)C(=O)/C2=C/c1ccccc1F do in these assays?
aSyn 5UTR act: -89*

How did COc1cc(/C=C/C(=O)NC(=O)c2ccccc2O)ccc1OC(C)=O do in these assays?
aSyn 5UTR act: -161*

Results for CC(C)CC(/C(O)=C(\C#N)c1nc2ccccc2[nH]1)N1C(=O)c2ccccc2C1=O (centres undefined) ?
aSyn 5UTR act: 65

How did CCc1ccc(C2C(=O)c3ccccc3C2=O)cc1 do in these assays?
aSyn 5UTR act: -74*

What do the screens show for `CCC(C)Nc1nc(N)c([N+](=O)[O-])c(Nc2ccccc2OC)n1` (centres undefined)?
aSyn 5UTR act: 60

Results for Cc1ccc(-n2cnc3c(sc4nccc(N(C)C)c43)c2=O)cc1 ?
aSyn 5UTR act: -132*

How did CCc1n[nH]c(=S)n1/N=C/c1c(C)nn(-c2ccccc2)c1Cl do in these assays?
aSyn 5UTR act: 106

How did CCN1CCN(c2ccc(NC(=O)c3cccc(F)c3)cc2Cl)CC1 do in these assays?
aSyn 5UTR act: -82*

How did Cc1ccccc1OCCC(=O)Nc1ccc2c(C)cc(=O)oc2c1 do in these assays?
aSyn 5UTR act: -64*

What do the screens show for `Cc1cccc2[nH]c(-c3ccc(NC(=O)c4ccco4)cc3)nc12`?
aSyn 5UTR act: -225*

Results for Cc1nc(NC(=O)c2cc3c(s2)CCCCC3)sc1C(=O)N(C)C ?
aSyn 5UTR act: -175*

Results for Cc1cccc(C(=O)Nc2ccc(C(=O)/C=C/c3cccnc3)cc2)c1 ?
aSyn 5UTR act: -98*

How did COc1ccc(CCNC(=O)c2ccccc2)cc1 do in these assays?
aSyn 5UTR act: -64*

How did COc1ccc(N=Nc2[nH]c3ccc(C)cc3c2O)cc1 do in these assays?
aSyn 5UTR act: -125*

How did Cc1ccc(-c2csc(NC(=O)c3ccc(F)cc3)c2C(=O)O)cc1 do in these assays?
aSyn 5UTR act: -105*

Results for CCc1ccc(-c2cn3c(n2)SCC3)cc1 ?
aSyn 5UTR act: -99*

What do the screens show for `COc1ccc(CSc2nnc(-c3ccncc3)n2C)cc1F`?
aSyn 5UTR act: -94*

Results for O=C(/C=C/c1ccccc1)Nc1ccc(CN2CCOCC2)cc1 ?
aSyn 5UTR act: -88*

What do the screens show for `CCOC(=O)c1sc(NC(=S)NC(=O)CC(C)C)cc1C`?
aSyn 5UTR act: -102*

How did Cc1ccc(NC(=O)c2ccc3c(c2)CCN3S(C)(=O)=O)cc1C do in these assays?
aSyn 5UTR act: -112*

How did CSc1cccc(NC(=O)c2cnccn2)c1 do in these assays?
aSyn 5UTR act: -69*

How did Cc1cc(C(=O)N/N=C/c2cc(N=Nc3ccccc3)ccc2O)n[nH]1 do in these assays?
aSyn 5UTR act: 66

How did CCC(c1nnc(SCc2nc3ccccc3s2)n1Cc1ccccc1)N(C)C (centres undefined) do in these assays?
aSyn 5UTR act: -101*

Results for CC(C)Cn1c(/C=C/c2ccccc2)nc2ccccc21 ?
aSyn 5UTR act: -114*

How did N#Cc1cc2c([nH]c1=S)CCCCCC2 do in these assays?
aSyn 5UTR act: -71*

Results for CCOc1ccc2c(c1)nc(SCC(=O)c1cccs1)n2C ?
aSyn 5UTR act: -67*

Results for Cc1ccccc1OCC(=O)Nc1ccc(N2CCN(C)CC2)c(Cl)c1 ?
aSyn 5UTR act: -140*

What do the screens show for `Cc1ccc(OC(=O)c2oc3ccc(F)cc3c2C)c(C)c1`?
aSyn 5UTR act: -112*

Results for COC(=O)c1cnc(Oc2ccc(NC(=O)NC(=O)c3ccccc3Cl)cc2)cc1C(F)(F)F ?
aSyn 5UTR act: -63*

What do the screens show for `Cc1ccc(C(=O)Nc2nccc(-c3cccs3)n2)cc1`?
aSyn 5UTR act: -66*

Results for CCOc1ccc(C(=O)NC(Cc2ccccc2)C(=O)OC)cc1 (centres undefined) ?
aSyn 5UTR act: -104*

How did Cc1ccc(Cn2c(O)c(N=NC(=S)Nc3ccccc3F)c3ccccc32)cc1 do in these assays?
aSyn 5UTR act: 71

What do the screens show for `C=CCN(C(=O)CN1CCCCC1)c1nc(-c2ccccc2)cs1`?
aSyn 5UTR act: -110*

How did O=C(NC1CCCCCCC1)c1ccc(F)cc1 do in these assays?
aSyn 5UTR act: -197*

Results for COc1cccc(NC(=O)COC(=O)c2c(F)cccc2Cl)c1 ?
aSyn 5UTR act: -148*

How did CSc1ccc(/C=C/c2cc(=O)c3ccccc3[nH]2)cc1 do in these assays?
aSyn 5UTR act: -69*

Results for O=C(Nc1ccc(N2CCCCC2)cc1)c1cccnc1Cl ?
aSyn 5UTR act: -128*

What do the screens show for `COc1ccc(CNC(=O)Nc2cccc(C)c2)cc1`?
aSyn 5UTR act: -153*

What do the screens show for `CC(=O)N(C(C)=O)n1c(C)nc2sc3c(c2c1=O)CCCC3`?
aSyn 5UTR act: 51

Results for CCCCOC(=O)c1ccc(-c2ccc(/C=N/NC(=S)NCC)o2)cc1 ?
aSyn 5UTR act: -89*

How did CCOc1ccc(OCc2cccc(C(=O)Nc3ccc(CN4CCCCC4)cc3)c2)cc1 do in these assays?
aSyn 5UTR act: 61

Results for CSc1ccccc1NC(=O)COc1ccc(Cl)cc1C ?
aSyn 5UTR act: -63*

Results for COc1ccc(C(=O)NCCSC2CCCCC2)cc1 ?
aSyn 5UTR act: -159*

How did CCCn1nc(NC(=O)COC)c2cc3cc(C)ccc3nc21 do in these assays?
aSyn 5UTR act: -96*

Results for O=C(/C=C/c1cccc(Cl)c1)Nc1ccncc1 ?
aSyn 5UTR act: -112*

How did CC(=O)c1cccc(NC(=O)NC2CCCCCCC2)c1 do in these assays?
aSyn 5UTR act: -70*

Results for C(=N\Nc1nc(-c2ccccc2)cs1)/c1ccco1 ?
aSyn 5UTR act: -351*

What do the screens show for `CC(=O)NC(CSC(CC(=O)c1ccco1)c1ccc(C)cc1)C(=O)O` (centres undefined)?
aSyn 5UTR act: -90*

What do the screens show for `C/C(=N/Nc1nc(-c2ccc(Cl)cc2)cs1)c1cccs1`?
aSyn 5UTR act: -75*

What do the screens show for `CN(Cc1nccn1C)C(=O)c1ccc2nc(Cc3ccccc3F)oc2c1`?
aSyn 5UTR act: -126*

How did Cc1cccnc1NC(=O)Nc1ccc(Cl)cc1 do in these assays?
aSyn 5UTR act: -84*

How did O=C(NCc1cccnc1)c1ccc([N+](=O)[O-])o1 do in these assays?
aSyn 5UTR act: -117*

Assay outcomes (PubChem)
